From PubChem BioAssay (Tox21)
Records with an inconclusive call do not appear. The source made the active and inactive calls. Calls come from the whole dose curve; as a rule, active = well fitted curve in the direction sought with a large enough effect in the repeat runs; inconclusive = weak or mixed curves; inactive = no such curve, though single readings can be large; an effect the other way counts as inactive or inconclusive.

How the values were obtained:
[1] = qHTS RealTime-Glo MT Cell Viability Assay in HepG2 cells - 40 hour (AID 1224870); note: nearly all actives have a fitted effect of over 50% in size
Summary of the method: (§1)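 HepG2 cells (600/well) mixed with RealTime-Glo MT reagent, settled 5 h at 37 C/5% CO2 before compound addition. Nonlytic NanoLuc luminescence from viable-cell prosubstrate reduction read repeatedly during 40 h treatment at 37 C.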

[2] = A CellTox Green Cytotoxicity Assay to monitor cytotoxicity in HEK293 cells - 40 hour (AID 1224871); note: nearly all actives have a fitted effect of over 45% in size
Summary of the method: (§2)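 Seeding of HEK293 cells together with cytotoxicity dye preceded a 5 h incubation at 37 C/5% CO2. Test compounds in DMSO were then added and fluorescence monitored across 40 h.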

[3] = qHTS RealTime-Glo MT Cell Viability Assay in HEK293 cells - 16 hour (AID 1224872); note: top concentration of the series differs between compounds; nearly all actives have a fitted effect of over 50% in size
Summary of the method: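 Reads taken at 0, 8, 16, 24, 32 and 40 h from the same wells. HEK293 cells (600/well) carried RealTime-Glo reagents from seeding, with compound added after a 5 h settle at 37 C.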

[4] = qHTS RealTime-Glo MT Cell Viability Assay in HepG2 cells - 8 hour (AID 1224873); note: nearly all actives have a fitted effect of over 55% in size
Summary of the method: as §1

[5] = qHTS RealTime-Glo MT Cell Viability Assay in HEK293 cells - 40 hour (AID 1224874); details: RealTime-Glo luminescence; max response: stronger effect = lower value; note: nearly all actives have a fitted effect of over 50% in size
Summary of the method: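 Tox21 screen in HEK293 using RealTime-Glo MT chemistry, with cells and reagent co-dispensed. Luminescence proportional to viable cell number was captured at intervals during 40 h compound exposure at 37 C.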

[6] = A CellTox Green Cytotoxicity Assay to monitor cytotoxicity in HepG2 cells - 16 hour (AID 1224876); note: nearly all actives have a fitted effect of over 45% in size
Summary of the method: (§3)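 Nonlytic assay: viable cells exclude the dye, so fluorescence scales with cell death. HepG2 at 600 cells/well, compounds added after 5 h, signal read across 40 h.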

[7] = qHTS RealTime-Glo MT Cell Viability Assay in HepG2 cells - 32 hour (AID 1224877); note: nearly all actives have a fitted effect of over 55% in size
Summary of the method: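 HepG2 suspension premixed with RealTime-Glo reagents is plated at 600 cells per well and left 5 h at 37 C/5% CO2. Compounds in DMSO then go in, and bioluminescence reflecting viable cell number is recorded over 40 h.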

[8] = A CellTox Green Cytotoxicity Assay to monitor cytotoxicity in HepG2 cells - 24 hour (AID 1224878); note: nearly all actives have a fitted effect of over 45% in size
Summary of the method: as §3

[9] = A CellTox Green Cytotoxicity Assay to monitor cytotoxicity in HepG2 cells - 40 hour (AID 1224879); note: nearly all actives have a fitted effect of over 40% in size
Summary of the method: as §3

[10] = A CellTox Green Cytotoxicity Assay to monitor cytotoxicity in HEK293 cells - 24 hour (AID 1224875); note: series mostly up to about 77 µM; nearly all actives have a fitted effect of over 45% in size
Summary of the method: as §2
% is set by controls: 0 for no effect and ±100 for the full control effect.

C=C(C)[C@H]1CC=C(C)CC1
inactive: Potency [1] | Potency [2] | Potency [3] | outcome [4] | max response [5] 0.727% | Potency [6] | Potency [7] | Potency [8] | Potency [9]

COC(C(=O)O)c1ccccc1 (configuration not stated)
inactive: Potency [1] | Potency [2] | Potency [3] | outcome [4] | max response [5] 2.29% | Potency [10] | Potency [7] | Potency [8] | Potency [9]

Cn1ccc2cc3c(cc21)CCN3C(=O)Nc1cccnc1
inactive: activity change, negative = cytotoxic [1] -0.975% [at 15.8 µM] | cytotoxicity increase [2] -10.7% [at 15.8 µM] | activity change, negative = cytotoxicity [3] -8.97% [at 15.8 µM] | viability change, negative = cytotoxic [4] -3.74% [at 15.8 µM] | max response [5] -5.83% | cytotoxicity increase [6] -8.93% [at 15.8 µM] | activity change, negative = cytotoxic [7] -1.69% [at 15.8 µM] | cytotoxicity [8] -8.65% [at 15.8 µM] | cytotoxicity increase [9] -12.1% [at 15.8 µM]

CC(=O)N[C@@H](CCC(N)=O)C(=O)O
inactive: Potency [1] | Potency [2] | Potency [3] | outcome [4] | max response [5] -1.52% | Potency [6] | Potency [7] | Potency [8] | Potency [9]

NC(=O)c1c(Cl)cccc1Cl
inactive: Potency [1] | Potency [2] | Potency [3] | outcome [4] | max response [5] -0.288% | Potency [10] | Potency [7] | Potency [8] | Potency [9]

COc1cccc(OC)c1
inactive: Potency [1] | Potency [2] | Potency [3] | outcome [4] | max response [5] 0.816% | Potency [6] | Potency [7] | Potency [8] | Potency [9]

CC(C)CCCC(C)NCCC(C)C (configuration not stated)
inactive: Potency [1] | Potency [2] | Potency [3] | outcome [4] | max response [5] 0.252% | Potency [10] | Potency [7] | Potency [8] | Potency [9]

COc1cccc(Br)c1
inactive: Potency [1] | Potency [2] | Potency [3] | outcome [4] | max response [5] -10% | Potency [7]

CC(C)(O)Cc1ccccc1
inactive: Potency [1] | Potency [2] | Potency [3] | outcome [4] | Potency [10] | Potency [6] | Potency [7] | Potency [9]

CC1(C)OC(=O)Nc2ccc(Br)cc21
inactive: Potency [1] | Potency [2] | Potency [3] | outcome [4] | max response [5] 0.0036% | Potency [6] | Potency [7] | Potency [8] | Potency [9]

CCCCCCC(CCCCCCCCCCC(=O)OCC(COC(C)=O)OC(C)=O)OC(C)=O (configuration not stated)
inactive: Potency [1] | Potency [2] | Potency [3] | outcome [4] | max response [5] 14.5% | Potency [6] | Potency [7] | Potency [8] | Potency [9]

Nc1nc(F)nc2c1ncn2[C@@H]1O[C@H](CO)[C@@H](O)[C@@H]1O
inactive: Potency [1] | Potency [2] | Potency [3] | outcome [4] | max response [5] -1.6% | Potency [7] | Potency [8] | Potency [9]

C=CCOCC(O)CS(=O)(=O)O (configuration not stated)
inactive: Potency [1] | Potency [2] | Potency [3] | outcome [4] | max response [5] -7.7% | Potency [10] | Potency [7] | Potency [9]

CN(C)N=Nc1ccccc1
inactive: Potency [1] | Potency [2] | Potency [3] | outcome [4] | max response [5] 15% | Potency [6] | Potency [7] | Potency [8] | Potency [9]

COc1cc(CCC(C)=O)ccc1O
inactive: Potency [1] | Potency [2] | Potency [3] | outcome [4] | max response [5] -0.231% | Potency [6] | Potency [7] | Potency [9]

OCCN1C[C@H](O)[C@@H](O)[C@H](O)[C@H]1CO
inactive: Potency [1] | Potency [2] | Potency [3] | outcome [4] | max response [5] 3.53% | Potency [6] | Potency [7] | Potency [9]

C(=C(c1ccccc1)c1ccccc1)c1ccccc1
inactive: Potency [1] | Potency [2] | Potency [3] | outcome [4] | max response [5] 7.28% | Potency [7] | Potency [8] | Potency [9]

Cc1ccccc1C(=O)O
inactive: Potency [1] | Potency [2] | Potency [3] | outcome [4] | max response [5] -0.805% | Potency [7]

O=[N+]([O-])c1ccc(CCO)cc1
inactive: Potency [1] | Potency [2] | Potency [3] | outcome [4] | max response [5] -7.45% | Potency [6] | Potency [7] | Potency [9]

OCCCCCCO
inactive: Potency [1] | Potency [2] | Potency [3] | outcome [4] | max response [5] -17.6% | Potency [10] | Potency [7] | Potency [9]

CC(C)=CC(=O)O
inactive: Potency [1] | Potency [2] | Potency [3] | outcome [4] | max response [5] 10.8% | Potency [6] | Potency [7] | Potency [8] | Potency [9]

COc1ccc(COC=O)cc1
inactive: Potency [1] | Potency [2] | Potency [3] | outcome [4] | Potency [10] | Potency [6] | Potency [7] | Potency [9]

CC(C)c1cccc(O)c1
inactive: Potency [1] | Potency [2] | outcome [4] | max response [5] 1.56% | Potency [10] | Potency [6] | Potency [7]

CCCc1ccccc1O
inactive: Potency [1] | Potency [2] | Potency [3] | max response [5] -8.16% | Potency [10] | Potency [6] | Potency [7] | Potency [8] | Potency [9]

C=C(C)C(=O)NCCC[N+](C)(C)C
inactive: Potency [1] | Potency [2] | Potency [3] | max response [5] 0.623% | Potency [10] | Potency [6] | Potency [7] | Potency [8] | Potency [9]

CCCCN(CCO)CCO
inactive: Potency [1] | Potency [2] | outcome [4] | max response [5] 19% | Potency [10] | Potency [7] | Potency [8] | Potency [9]

CC(=O)O[C@H](CC(=O)[O-])C[N+](C)(C)C
inactive: Potency [1] | Potency [2] | Potency [3] | max response [5] 4.27% | Potency [7] | Potency [9]

CO
inactive: Potency [1] | Potency [2] | Potency [3] | max response [5] 3.26% | Potency [10] | Potency [7] | Potency [8] | Potency [9]

CC1=CCC2C(C1)C2(C)C (configuration not stated)
inactive: Potency [1] | Potency [2] | Potency [3] | max response [5] 1.81% | Potency [7] | Potency [8] | Potency [9]
